In all, about 300,000 compounds went through this assay and about 37,000 (12%) were called active. Rule as the data show it: active = max response mostly above about 13% (no sharp cut-off); inactive = mostly below about 14%. Many of the other results were omitted from the sample, so actives are more common in it than they were.
Assay: Cycloheximide Counterscreen for Small Molecule Inhibitors of Shiga Toxin; also: read at 38.3 µM for the half of the compounds with a filed dose; 0% is about no effect
Settings: cell reporter, cycloheximide protein synthesis inhibition counterscreen; stronger effect = higher value

Row | Compound | max response
1 | CCOc1ccc(C(=O)NC(=S)Nc2ccc(NC(=O)C(C)C)cc2)cc1[N+](=O)[O-] | -1.26% (inactive)
2 | CC(NC(=O)c1ccccc1C(=O)O)c1ccc(-n2ccnc2)cc1 (stereo unspecified) | -1.67% (inactive)
3 | Cc1ccc(C)c(NC2=NCC(=O)N2c2ccc3c(c2)OCCO3)c1 | 17.5% (active)
4 | CC(C)C(OC(=O)c1cccs1)C(=O)NC1CCCCC1 (stereo unspecified) | -1.99% (inactive)
5 | COc1ccc(/C=C(\C#N)C(=O)ONC2=NCCCCC2)cc1 | 9.41% (inactive)
6 | CCCNC(=S)N1CCCC(c2nc3ccccc3[nH]2)C1 (stereo unspecified) | -2.62% (inactive)
7 | CC(=O)C1=C(C)NC(=O)NC1c1ccc2c(c1)OCO2 (stereo unspecified) | 0.903% (inactive)
8 | CCCCC(=O)Nc1ccc(C(=O)NCCCn2ccnc2)cc1 | 3.08% (inactive)
9 | COc1ccc(C)cc1NC(=O)NCCCCc1ccccc1 | 7.65% (inactive)
10 | COc1cc(NC(=O)CSc2ccc(-c3cccnc3)nn2)cc(OC)c1 | -2.34% (inactive)
11 | Fc1ccc(-c2ccc(-c3nn4c(-c5ccco5)nnc4s3)o2)cc1 | 12.8% (active)
12 | C/C(=N/NC(=O)c1ccc(NC(=O)c2ccc(F)cc2)cc1)c1ccccc1 | 11% (inactive)
13 | O=C(Nc1ccc(C2CC2(Cl)Cl)cc1)c1cccc([N+](=O)[O-])c1 (stereo unspecified) | 40.2% (active)
14 | CC(=O)Nc1cccc(-c2nc3ccccc3s2)c1C | 23.7% (active)
15 | Cc1nnc(SCC(=O)Nc2cccc(N)c2)n1-c1ccccc1 | -3.71% (inactive)
16 | Cc1cc(C)c(S(=O)(=O)NCC2CCC(C(=O)NCc3ccc4c(c3)OCO4)CC2)c(C)c1 (stereo unspecified) | -0.416% (inactive)
17 | Cc1noc(C)c1COC(=O)c1cc2ccccc2cc1O | -1.04% (inactive)
18 | Cc1sc2nc(SCC(N)=O)n(C)c(=O)c2c1C | -2.39% (inactive)
19 | COc1ccc(C2C(C#N)=C(N)Oc3cc(N)ccc32)cc1OC (stereo unspecified) | 11.4% (inactive)
20 | COCCOC(=O)C1=C(C)NC(=O)NC1c1cc2c(cc1Br)OCO2 (stereo unspecified) | -5.73% (inactive)
21 | Cc1cccc(NC(=O)c2sc3nc4c(c(-c5ccco5)c3c2N)CCC4)c1 | 20.8% (inactive)
22 | CCC(=O)c1cc2c(cc1NC(=O)c1cccs1)OCCO2 | -4.08% (inactive)
23 | CN(CC(=O)Nc1ccccc1F)CC(=O)Nc1ccccc1Br | 27.5% (inactive)
24 | Cc1noc(C)c1/C=N/Nc1ccc2ccccc2n1 | 39.1% (active)
25 | CCN(CC)S(=O)(=O)c1ccc(-c2cn3ccc(C)cc3n2)cc1 | 45.6% (active)
26 | O=C(N/N=C/c1cccc(OC(=O)c2ccc([N+](=O)[O-])cc2)c1)c1cccnc1 | -7.61% (inactive)

Row | Compound | max response
27 | O=C(Nc1nnc(SCc2ccccc2Cl)s1)c1cccc([N+](=O)[O-])c1 | -4.31% (inactive)
28 | Cc1ccc2nc(SCC(=O)NC3CCCC3)[nH]c2c1 | -3.78% (inactive)
29 | CCn1c(=S)[nH]c2sc3c(c2c1=O)CCCCC3 | -1.45% (inactive)
30 | Cc1ccnc(N2C(=O)c3ccccc3C2Nc2ccc3c(c2)OCCO3)c1 (stereo unspecified) | 42.1% (active)
31 | COc1ccc(-n2c(=O)[nH]c3cc(C(=O)NCCc4ccc(OC)c(OC)c4)ccc3c2=O)c(OC)c1 | 0.206% (inactive)
32 | COc1ccccc1N1CC(C(=O)Nc2nnc(SCC(=O)NC(C)C)s2)CC1=O (stereo unspecified) | -0.494% (inactive)
33 | CN(Cc1nc2ccc(F)cc2[nH]1)Cc1nc(CC2CC2)no1 | -0.7% (inactive)
34 | CC(=O)Nc1ccc(Nc2ncnc3c2nnn3Cc2ccccc2Cl)cc1 | -1.15% (inactive)
35 | COc1ccccc1C(=O)Nc1ccnn1C1CCN(Cc2cnn(C)c2)CC1 | 0.446% (inactive)
36 | O=C1C2C3C=CC(C4CC34)C2C(=O)N1/N=C/c1ccc(-c2ccccc2[N+](=O)[O-])o1 (stereo unspecified) | 13.3% (active)
37 | Cc1ccc2c(C)c(C(=O)N(C)CCC3CCCCO3)oc2c1C (stereo unspecified) | 17.8% (inactive)
38 | CC[C@H](C)[C@H](NC(=O)[C@H](Cc1ccc(O)cc1)NC(=O)[C@@H](NC(=O)[C@H](CCCN=C(N)N)NC(=O)[C@@H](N)CC(=O)O)C(C)C)C(=O)N[C@@H](Cc1cnc[nH]1)C(=O)N1CCC[C@H]1C(=O)N[C@@H](Cc1ccccc1)C(=O)O | 16% (inactive)
39 | CC1CN/C(=C\C(=O)c2ccc(Br)cc2)C(=O)N1 (stereo unspecified) | 106% (active)
40 | O=C(COC(=O)CNC(=O)c1ccco1)Nc1ccc(F)cc1 | -3.97% (inactive)
41 | O=C(Nc1ccc(NC(=O)c2cccs2)cc1)c1ccc2ccccc2c1 | 21.9% (inactive)
42 | COCCCn1c(-c2cccs2)nc2nc3ccccc3nc21 | 8.97% (inactive)
43 | COc1ccc(NC(=O)c2c(SC)nsc2SC)cc1 | -1.45% (inactive)
44 | COc1ccc(N/C=C(\C2OC(=O)c3ccccc32)[N+](=O)[O-])cc1 (stereo unspecified) | 7.23% (inactive)
45 | Cc1ccc(C)c(S(=O)(=O)N2CCN(CC(=O)Nc3ccc([N+](=O)[O-])cc3)CC2)c1 | -0.724% (inactive)
46 | C=CCSc1nc2ccccc2[nH]1 | 12.4% (inactive)
47 | CCOC(=O)NC(=O)/C(C#N)=C\c1ccccc1 | -1.84% (inactive)
48 | COc1ccc(N(Cc2cc3ccc(C)cc3[nH]c2=O)S(=O)(=O)c2ccccc2)cc1 | 0.769% (inactive)
49 | O=C(NCC(=O)N1CCN(c2ccccc2O)CC1)c1ccc2ccccc2c1 | 1.36% (inactive)
50 | CCN(c1ccc2c(c1)OCO2)S(=O)(=O)c1cc(Br)cc2c1N(C(=O)C1CC1)CC2 | 10.1% (inactive)
51 | Cc1ccc(S(=O)(=O)N(C)CC(=O)OCC(=O)Nc2ccccc2)cc1 | 3.68% (inactive)
52 | COc1ccccc1C1/C(=C(/O)c2ccc(C)cc2)C(=O)C(=O)N1Cc1ccco1 (stereo unspecified) | 3.34% (inactive)

Row | Compound | max response
53 | COc1ccc(S(=O)(=O)NCC(=O)NCc2cc(=O)n(C)c(=O)n2C)cc1F | -6.78% (inactive)
54 | O=C(CSc1nc(C2CC2)nc2ccccc12)Nc1ccc2c(c1)OCCO2 | 1.1% (inactive)
55 | Cc1cccc(C(=O)OCC(=O)Nc2ccc(F)cc2)c1 | 10% (active)
56 | COc1cccc2[nH]c(C(=O)NCCc3ccccc3)cc12 | 42.7% (active)
57 | COc1ccc(S(=O)(=O)NC(C)c2ccccc2)cc1C(=O)N1CCCCC1 (stereo unspecified) | 8.07% (inactive)
58 | CCCNC(=O)C(=O)Nc1cc2c3c(c1)CCC(=O)N3CCC2 | -6.21% (inactive)
59 | COC(=O)c1cnc(Nc2cc(C)ccc2OC)c2ccccc12 | -3.28% (inactive)
60 | CC(=O)Oc1ccc(-c2nc3c(C)cccc3c(=O)o2)cc1 | -4.07% (inactive)
61 | O=S(=O)(O)c1nc2ccccc2n1Cc1ccc(Cl)cc1Cl | -2.23% (inactive)
62 | COc1ccc(NC(=O)c2cc3nc(-c4ccccc4)cc(C)n3n2)cc1OC | -3.85% (inactive)
63 | COc1ccc(-c2c3c(=O)n(C)c(=O)n(C)c3cn2-c2cccc(OC)c2)cc1 | 0.846% (inactive)
64 | CC(CC(=O)O)CC(=O)NNC(=O)c1cccc(Br)c1 (stereo unspecified) | -1.69% (inactive)
65 | O=c1c2ccccc2nc(/C=C/c2ccco2)n1-c1ccccc1O | 24.2% (active)
66 | Cc1cccc(NC(=S)Nc2ccc3cn[nH]c3c2)c1 | 7.4% (inactive)
67 | CCN1CCN(C(=O)CCN2C(=O)c3ccccc3C2=O)CC1 | -1.33% (inactive)
68 | CN1CCN(C(=O)C(=O)c2cn(CC(=O)N3CCCC3)c3ccccc23)CC1 | -2.55% (inactive)
69 | COc1ccc(C(=O)Cc2cnn(-c3ccccc3)c2)c(O)c1 | 39.4% (active)
70 | Cc1ccc(C(=O)Nc2ccc(C)c(S(=O)(=O)N(C)C)c2)s1 | 73.5% (active)
71 | CCn1c(=O)c2ccccc2n(CC(=O)N2CCCc3ccccc32)c1=O | -2.55% (inactive)
72 | Cc1ccc(-c2nnc(SCC(=O)N/N=C/c3cccs3)n2-c2ccc(C)cc2)cc1 | -2.1% (inactive)
73 | O=C(NC(Nc1nc2ccc([N+](=O)[O-])cc2s1)(C(F)(F)F)C(F)(F)F)c1ccccc1 | 0.792% (inactive)
74 | COc1cccc(CNS(=O)(=O)c2ccc3c(c2)CC(C)N3C(C)=O)c1 (stereo unspecified) | 4.58% (inactive)
75 | COCCCNC(=S)NC(=O)c1ccc([N+](=O)[O-])cc1 | 27.5% (active)
76 | COc1ccc(/C=N/NC(=O)CNC(=O)c2ccc(S(=O)(=O)N3CCCC3)cc2)c(OC)c1 | -1.52% (inactive)
77 | CCn1c2ccccc2c2cc(NC(=O)COC(=O)c3ccccc3Br)ccc21 | 1.49% (inactive)
78 | CCOc1ccc(C(O)Cc2nc3ccccc3n2C)cc1 (stereo unspecified) | 22.1% (active)

Row | Compound | max response
79 | Cc1cc(C2=NNC(=Nc3ccc(S(=O)(=O)N4CCOCC4)cc3)SC2)c(C)n1CC1CCCO1 (stereo unspecified) | 19.4% (inactive)
80 | COc1ccccc1N1CCN(/N=C/c2ccc(O)cc2O)CC1 | 20% (active)
81 | CC1Sc2ccc(S(=O)(=O)CCC(=O)NCc3ccccc3Cl)cc2NC1=O (stereo unspecified) | -2.98% (inactive)
82 | CCOC(=O)C(NC(C)=O)C(=O)Nc1ccc(OC)cc1 (stereo unspecified) | -2.02% (inactive)
83 | CC1=C(/C=C/C(C)=C/C=C/C(C)=C/C=C/C=C(C)/C=C/C=C(C)/C=C/C(=O)[C@]2(C)C[C@@H](O)CC2(C)C)C(C)(C)C[C@H](O)C1 | 9.8% (inactive)
84 | COc1ccccc1OCCNc1cc(N2CCOCC2)ccc1[N+](=O)[O-] | 24.7% (active)
85 | CC(C)(C)c1ccc(C(CC(=O)O)NS(=O)(=O)Cc2ccccc2)cc1 (stereo unspecified) | -5.97% (inactive)
86 | Cc1nc2ccc(C(=O)O)cc2[nH]1 | -7.8% (inactive)
87 | Oc1ccc(N=Cc2c(O)ccc3ccccc23)cc1 | 4.29% (inactive)
88 | C=CCc1cc(C)ccc1OCCCn1ccnc1 | -0.408% (inactive)
89 | COc1ccc(OC)c(NC(=S)N2CCc3ccccc3C2)c1 | 9.77% (inactive)
90 | CSC(=S)N/N=C/c1c[nH]c2ccccc12 | 19.8% (active)
91 | COc1ccc(-n2c(C)nc3c(cnn3-c3ccccc3)c2=O)cc1 | -2.87% (inactive)
92 | COC(=O)Cn1nc(-c2ccccc2)c2cc(Cl)ccc21 | -2.04% (inactive)
93 | O=C(N/N=C/c1ccc(OCC2COCCO2)cc1)c1ccc(Br)cc1 (stereo unspecified) | 3.9% (inactive)
94 | Cc1cccc(N2Cc3ccccc3C2=NC(=O)c2ccc(Cl)nc2)c1 | 35.1% (active)
95 | Cn1c(SCC(=O)N2CCOCC2)nnc1-c1ccc2ncccc2c1 | -0.963% (inactive)
96 | COCCn1c(N)c(NCc2ccccc2)c(=O)[nH]c1=O | -1.16% (inactive)
97 | CN(C)S(=O)(=O)c1ccc(N2CCCC2)c(C(=O)Nc2cccc(F)c2)c1 | -3.38% (inactive)
98 | CC(C)Cc1nnc(NC(=O)CN2C(=O)NC3(CCCCC3)C2=O)s1 | -1.99% (inactive)
99 | CCOC(=O)c1ccc(NC(=O)c2cc(=O)[nH]c3ccccc23)cc1 | -2% (inactive)
100 | O=C(O)c1ccc(NC(=O)c2cn(-c3ccccc3)nc2-c2ccc(Cl)cc2)cc1 | 10.4% (inactive)
101 | CN(C)c1ccc(/C=N/Nc2cc(N3CCOCC3)nc(N3CCOCC3)n2)cc1 | -1.93% (inactive)

Source: PubChem BioAssay AID2314 (National Center for Advancing Translational Sciences (NCATS), 2010)
